Test results as given in the supplement of paper PMC10338343.
± gives the standard deviation.

These sequences were tested on EfPiwi piRISC loaded with L1MC piRNA (26 nt) (assay: pre-steady-state target cleavage rate (min^-1); auxiliary factor: 500 nM Ephydatia muelleri Gtsf1; guide: L1MC piRNA 5'p-UAACUAAAUACUAUGCAAGCUGUAGG; MIWI and MILI are mouse PIWI proteins and EfPiwi is from a freshwater sponge; tags in brackets are library labels; higher = faster piRNA-guided slicing of the target).
Summary of the method: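 Reactions were run for 0–8 or 0–960 min at 33 °C in HEPES–potassium acetate buffer, combining 1 nM active affinity-purified piRISC with one synthetic guide, […] transcribed, DNA-blocked target RNA library and, in some cases, 500 nM GTSF1 partner protein. Sequencing of uncleaved targets followed, with normalisation to depth and to weakly complementary targets. Three trials were pooled, k3 was capped at 0.0001 min^-1, and the pre-steady-state cleavage rate was taken from a burst-and-steady-state fit.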
With UCCUGGAUGUCGAACGAUAGUAUUUAGGUA the “pre-steady-state target cleavage rate” value was < 0.0001. For UCCUGGAAGAGCUUGCAUAGUAAUUAGUUA, the “pre-steady-state target cleavage rate” value was 0.00806 ± 0.0027. With UCCUCCUACAGCUUCCAUAGUAUAUAGUUA the “pre-steady-state target cleavage rate” value was 0.00246 ± 0.0022. With UCCUGGAUGAGCUUGCAUAGUAAUUACAAA the “pre-steady-state target cleavage rate” value was 0.00446 ± 0.0034. UCCUGCUACAGCUUCCAUAGUAUUUAGAUA was tested, and the “pre-steady-state target cleavage rate” value was 0.00303 ± 0.00093. UCCUGCUACAGCUUGCAUAGUAUAAUGUAA was tested, and the “pre-steady-state target cleavage rate” value was 0.00248 ± 0.002. With UCCUCCUACAGGUUGCAUAGAAUUUAGUUA the “pre-steady-state target cleavage rate” value was 0.0062 ± 0.0014. For UCCUGGAUGAGCUUGCAUAGUAUUUGAGUUA, the “pre-steady-state target cleavage rate” value was 0.00491 ± 0.0024. With UCCUGGAUGUGCAUGCAUAGUAUUUAGUUA the “pre-steady-state target cleavage rate” value was 0.00855 ± 0.0029. With UCCUGGAUGUCGAACGACAGUAUUUAGUUA the “pre-steady-state target cleavage rate” value was < 0.0001. With UCCUGCUACAGCUUGCAUAGUAUUAAGAAA the “pre-steady-state target cleavage rate” value was 0.00481 ± 0.0021. UCCUGGAACAGCUUGCAUAGUUUUUAGUUA was tested, and the “pre-steady-state target cleavage rate” value was 0.00683 ± 0.0019. UCCUGGAUGACCUUGCAUAGUAUUUAGUUA was tested, and the “pre-steady-state target cleavage rate” value was 0.0113 ± 0.0049. With UCCUCCUACAGCUUGCAUUGUAUUUUGUUA the “pre-steady-state target cleavage rate” value was 0.00442 ± 0.0027. In the case of UCCUGCUACAGCUUGCAUAGUCUUUAGUUA, the “pre-steady-state target cleavage rate” value is reported as 0.00416 ± 0.001. With UCCUGGAUGUCGAACGUAUGUCUUUAGUUA the “pre-steady-state target cleavage rate” value was < 0.0001. In the case of UCCUGGAUCAGGUUGCAUAGUAUUUAGUAA, the “pre-steady-state target cleavage rate” value is reported as 0.00537 ± 0.0021. UCCUGGAUGUCGAACGUUAGAUUUAGUUA was tested, and the “pre-steady-state target cleavage rate” value was < 0.0001. With UCCUCCUAGAGCUUGCAUAGUAUAUAGUUA the “pre-steady-state target cleavage rate” value was 0.00597 ± 0.0022. With UCCUGGAUCAGCUUGCAGAGUAUUUAGUUA the “pre-steady-state target cleavage rate” value was 0.00715 ± 0.0022. In the case of UCCUCCUACAGCUUGGAUAGUAUUUUCAAA, the “pre-steady-state target cleavage rate” value is reported as 0.00297 ± 0.0022. UCCUCCUACACGAUGCAUAGUAUUUAGUUA was tested, and the “pre-steady-state target cleavage rate” value was 0.0593 ± 0.017. For UCCUGGAUGUCGAACCAUAGUUUUAGUUA, the “pre-steady-state target cleavage rate” value was < 0.0001. For UCCUGCUACAGCUUGCAUAGUAUAUAGAUA, the “pre-steady-state target cleavage rate” value was 0.00352 ± 0.0017. With UCCUCCUACAGCUUGCGAUAGUAUUUAGUUA the “pre-steady-state target cleavage rate” value was 0.00839 ± 0.0023. UCCUCCUACAGCUUACAUAGUAUUUAGUUA was tested, and the “pre-steady-state target cleavage rate” value was 0.106 ± 0.028. In the case of “UCCUGGAUGUGCUUGCAUAGUAUUUAGUUU [g2:g20:cont:t1U]”, the “pre-steady-state target cleavage rate” value is reported as 0.052 ± 0.017. For UCCUGGAUGUCGAACGUAUGUAUUUUAGUUA, the “pre-steady-state target cleavage rate” value was < 0.0001. UCCUGGAUGUCGAACGUAUGUAUUUUGUUA was tested, and the “pre-steady-state target cleavage rate” value was < 0.0001. For UCCUGGAUGUCGUUGGUUAGUAUUUAGUUA, the “pre-steady-state target cleavage rate” value was < 0.0001. With UCCUGGAACAGCUUGCAUAGUAUUUAAUUA the “pre-steady-state target cleavage rate” value was 0.00345 ± 0.0024. In the case of UCCUGGAUGUGCUCUGCAUAGUAUUUAGUUA, the “pre-steady-state target cleavage rate” value is reported as 0.00925 ± 0.0031. UCCUGGUACAGCUUGUCAUAGUAUUUAGUUA was tested, and the “pre-steady-state target cleavage rate” value was 0.00651 ± 0.0024. With UCCUGGAUGUCGAAGCAUACUAUUUUGUUA the “pre-steady-state target cleavage rate” value was < 0.0001. In the case of UCCUCCUACAGCUUGCAUAGUAUUUUGAUA, the “pre-steady-state target cleavage rate” value is reported as 0.0044 ± 0.0029. With UCCUCCUACAGCUUGCUUAGUAUAUAGUUA the “pre-steady-state target cleavage rate” value was 0.0127 ± 0.0069. UCCUGGAAGAGCUUGCAAAGUAUUUAGUUA was tested, and the “pre-steady-state target cleavage rate” value was 0.018 ± 0.005. UCCUGGUUCAGCUUGCAAAGUAUUUAGUUA was tested, and the “pre-steady-state target cleavage rate” value was 0.0681 ± 0.019. UCCUGGAACACCUUGCAUAGUAUUUAGUUA was tested, and the “pre-steady-state target cleavage rate” value was 0.0061 ± 0.0032. UCCUGGUACAGCUUCCAUAGUAUUUAGUUA was tested, and the “pre-steady-state target cleavage rate” value was 0.00258 ± 0.0017.
